Laboratory results taken from PubChem BioAssay (NCATS).
Records with an inconclusive call do not appear. Entries that show only a call come without a potency. Values without a mark were called inactive. Calls of active or inactive are those of the source. Calls come from the whole dose curve; as a rule, active = well fitted curve in the direction sought with a large enough effect; inconclusive = small, poorly fitted or top-dose-only effect, or another doubt; inactive = no such curve, though single readings can be large; an effect the other way counts as inactive or inconclusive.

Assays:
[1] = qHTS of pediatric cancer cell lines to identify multiple opportunities for drug repurposing: Primary screen for NB-EBc1 cells (AID 1347095); note: potency is the fitted concentration of half-maximal effect
Procedure, shortened: (§1)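 Phenotypic viability qHTS, 48 h compound exposure, CellTiter-Glo luminescence read-out; multi-concentration dosing so that potency and efficacy derive directly from the primary screen's curves.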

[2] = qHTS of pediatric cancer cell lines to identify multiple opportunities for drug repurposing: Primary screen for U-2 OS cells (AID 1347096); note: nearly all actives have a fitted effect of over 50% in size
Procedure, shortened: (§2)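 Viability after 48 h compound treatment at 37C, 500-1,000 cells/well, read as ATP luminescence with CellTiter-Glo. Primary screens used 11-point (MIPE, 0.78 nM-46 µM) or 8-point (NPC, 0.59 nM-46 µM) final concentrations; follow-up screens used 11-point dilutions.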

[3] = qHTS of pediatric cancer cell lines to identify multiple opportunities for drug repurposing: Primary screen for Saos-2 cells (AID 1347097); note: nearly all actives have a fitted effect of over 40% in size; note: potency is the fitted concentration of half-maximal effect
Procedure, shortened: as §1

[4] = qHTS of pediatric cancer cell lines to identify multiple opportunities for drug repurposing: Primary screen for LAN-5 cells (AID 1347100); note: potency is the fitted concentration of half-maximal effect
Procedure, shortened: as §2

[5] = qHTS of pediatric cancer cell lines to identify multiple opportunities for drug repurposing: Primary screen for BT-12 cells (AID 1347101); note: nearly all actives have a fitted effect of over 25% in size; note: potency is the fitted concentration of half-maximal effect
Procedure, shortened: (§3)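 Cells (500-1,000/well) rested 5 h, then received compounds for 48 h; metabolically active cells were measured by CellTiter-Glo luminescence. Final concentrations spanned up to 46 µM (MIPE, 11-point) or 0.59 nM-46 µM (NPC, 8-point) in primary screens, 11-point in follow-ups.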

[6] = qHTS of pediatric cancer cell lines to identify multiple opportunities for drug repurposing: Primary screen for Rh18 cells (AID 1347102); note: nearly all actives have a fitted effect of over 65% in size
Procedure, shortened: as §2

[7] = qHTS of pediatric cancer cell lines to identify multiple opportunities for drug repurposing: Primary screen for OHS-50 cells (AID 1347103); note: nearly all actives have a fitted effect of over 40% in size; note: potency is the fitted concentration of half-maximal effect
Procedure, shortened: as §3

[8] = qHTS of pediatric cancer cell lines to identify multiple opportunities for drug repurposing: Primary screen for RD cells (AID 1347104); note: nearly all actives have a fitted effect of over 55% in size; note: potency is the fitted concentration of half-maximal effect
Procedure, shortened: as §1

[9] = qHTS of pediatric cancer cell lines to identify multiple opportunities for drug repurposing: Primary screen for NB1643 cells (AID 1347099); note: nearly all actives have a fitted effect of over 50% in size; note: potency is the fitted concentration of half-maximal effect
Procedure, shortened: as §1

[10] = qHTS of pediatric cancer cell lines to identify multiple opportunities for drug repurposing: Primary screen for SK-N-SH cells (AID 1347098); note: nearly all actives have a fitted effect of over 65% in size; note: potency is the fitted concentration of half-maximal effect;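 for activity change, negative = cytotoxic: DMSO served as neutral control and bortezomib at 2.3 µM as positive control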
Procedure, shortened: as §3

Structure (SMILES) | Potency [1] | Potency [2] | Potency [3] | Potency [4] | Potency [5] | Potency [6] | Potency [7] | Potency [8] | Potency [9] | Potency [10] | activity change, negative = cytotoxic [2]
C[C@H]1O[C@H](O[C@H]2[C@H](O)[C@@H](O)[C@@H](O[C@H]3[C@H](O)[C@@H](O)C(O)O[C@H]3CO)O[C@H]2CO)[C@H](O)[C@@H](O)[C@H]1N[C@H]1C=C(CO)[C@@H](O)[C@H](O)[C@@H]1O (some centres undefined) | inactive | inactive | 2.35 µM (active) | 2.35 µM (active) | 2.17 µM (active) | inactive | 2.17 µM (active) | inactive |  |  | 
CCn1c(=O)c2c(nc(C=Cc3ccc(OC)c(OC)c3)n2C)n(CC)c1=O | inactive | inactive | inactive | inactive | inactive | inactive |  |  |  |  | 
CC[C@H]1OC(=O)[C@H](C)[C@@H](O[C@H]2C[C@@](C)(OC)[C@@H](O)[C@H](C)O2)[C@H](C)[C@@H](O[C@@H]2O[C@H](C)C[C@H](N(C)C)[C@@H]2O)[C@](C)(OC)C[C@@H](C)C(=O)[C@H](C)[C@@H](O)[C@]1(C)O | inactive | inactive | inactive | inactive | inactive | inactive | inactive | inactive |  |  | 
CON=C(C(=O)N[C@@H]1C(=O)N2C(C(=O)O)=C(Cn3ccc(=N)n3CCO)CS[C@H]12)c1csc(N)n1 | inactive | inactive | inactive | inactive | inactive | inactive | inactive | inactive |  |  | 
CC(C)(O)CC[C@@H](O)[C@](C)(O)[C@H]1CC[C@@]2(O)C3=CC(=O)[C@@H]4C[C@@H](O)[C@@H](O)C[C@]4(C)[C@@H]3CC[C@]12C | inactive | inactive | inactive | inactive | inactive | inactive | inactive |  |  |  | 
O=[N+]([O-])c1cn2c(n1)OC[C@@H](OCc1ccc(OC(F)(F)F)cc1)C2 | inactive | inactive | inactive | inactive |  |  |  | inactive | inactive |  | 
CC(O)(C#Cc1ccc2c(c1)N(c1nc(N)ncc1Cl)CC2)c1nccs1 (centres undefined) | inactive | inactive |  |  |  | inactive | 24.3 µM (active) | 18.7 µM (active) | 16.6 µM (active) | 21.5 µM (active) | 
Cc1cc(O)c2c(c1)C(=O)c1cccc(O)c1C2=O | inactive | inactive |  | inactive | inactive | inactive | inactive | inactive | inactive | inactive | 
CCC(C=C[C@@H]1OC(=O)C=C[C@H]1C)=C[C@H](C)CC=CC(C)=C[C@@H](C)C(=O)[C@@H](C)[C@H](O)[C@@H](C)CC(C)=CC(=O)O | 0.0247 µM (active) |  |  |  | 0.0322 µM (active) |  | 0.128 µM (active) | 0.0782 µM (active) | 0.0277 µM (active) | 0.0403 µM (active) | 13.2% [at 1.86 µM]
Nc1cccc2c1C(=O)N(C1CCC(=O)NC1=O)C2=O (centres undefined) | inactive | inactive |  | inactive |  | inactive | inactive | inactive | inactive | inactive | 
CCCCOc1ccc(C(=O)Nc2ccc(F)cc2F)cc1 | inactive | inactive | inactive | inactive | inactive | inactive | inactive | inactive |  |  | 
Nc1nc2c(c(=O)[nH]1)N(C=O)[C@H](CNc1ccc(C(=O)N[C@@H](CCC(=O)O)C(=O)O)cc1)CN2 | inactive | inactive | inactive | 10.5 µM (active) | 10.9 µM (active) | inactive | 27.3 µM (active) |  |  |  | 
COC(=O)[C@@H]1[C@H]2C[C@@H]3c4[nH]c5ccccc5c4CCN3C[C@@H]2CC[C@@H]1O | inactive | inactive | inactive | inactive | inactive | inactive |  | inactive |  |  | 
COc1cc2c(cc1OC)[C@@H]1C(=O)c3ccc4c(c3O[C@@H]1CO2)C=CC(C)(C)O4 | 10.5 µM (active) | inactive | 13.2 µM (active) | 18.7 µM (active) | 0.0273 µM (active) | inactive | 0.172 µM (active) | 0.264 µM (active) |  |  | 
CCCc1nc(C(C)(C)O)c(C(=O)O)n1Cc1ccc(-c2ccccc2-c2nn[nH]n2)cc1 | inactive | inactive | inactive | inactive | inactive | inactive | inactive | inactive |  |  | 
CN(C)CC[C@H](c1ccc(Cl)cc1)c1ccccn1 | inactive | inactive | inactive | inactive | inactive | inactive | inactive |  |  |  | 
c1cc(CN2CCCNCCNCCCNCC2)ccc1CN1CCCNCCNCCCNCC1 | inactive | inactive | inactive | inactive | inactive | inactive | inactive | inactive |  |  | 
C[C@H](NC(=O)Cc1cc(F)cc(F)c1)C(=O)N[C@H](C(=O)OC(C)(C)C)c1ccccc1 | inactive | inactive | inactive | inactive | inactive | inactive |  | inactive |  |  | 
